Drawing on PubChem BioAssay (NCI), this text covers growth inhibition for 9 compounds.

The nature of assay [1]: NCI Yeast Anticancer Drug Screen. Data for the rad50 strain (AID 155).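 Further: 0% = growth of vehicle-only cultures of the same strain.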 Conditions: S. cerevisiae rad50 strain growth inhibition, active compounds read high. The gist of the method: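 A DNA repair-deficient yeast mutant serves as the test organism; compound-induced growth inhibition is calculated against vehicle-treated cells.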
The nature of assay [2]: NCI Yeast Anticancer Drug Screen. Data for the mec2-1 strain (AID 157). Conditions: S. cerevisiae mec2-1 strain, active compounds read high. The gist of the method:
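Mutant yeast (mec2-1) grown with compound; growth inhibition relative to vehicle control reported.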

Assay [3] is described as follows: NCI Yeast Anticancer Drug Screen. Data for the sgs1 mgt1 strain (AID 161).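 Further: 0% = growth of cultures given vehicle only.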 Conditions: S. cerevisiae sgs1 mgt1 strain, active compounds read high. The gist of the method:
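Yeast cells carrying a defined DNA-repair defect were exposed to test compounds. Growth inhibition was measured relative to vehicle-treated controls.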

Assay [4] is described as follows: NCI Yeast Anticancer Drug Screen. Data for the cln2 rad14 strain (AID 165).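 Further: 0% = growth equal to vehicle treated cultures.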 Conditions: S. cerevisiae cln2 rad14 strain, active compounds read high. The gist of the method: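 Readout is yeast growth inhibition versus vehicle-treated controls, using a strain with cln2 and rad14 alterations exposed to compound.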
The nature of assay [5]: NCI Yeast Anticancer Drug Screen. Data for the bub3 strain (AID 167). Conditions: S. cerevisiae bub3 mutant strain, active compounds read high. The gist of the method:
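Inhibition values come from growth of compound-treated mutant yeast normalised to vehicle-treated controls.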

The nature of assay [6]: NCI Yeast Anticancer Drug Screen. Data for the mlh1 rad18 strain (AID 175). The settings on record: S. cerevisiae mlh1 rad18 strain growth inhibition, active compounds read high. The gist of the method:
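Genetically defined yeast (DNA repair-deficient) exposed to compounds; growth inhibition determined relative to vehicle.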

Where [7] appears, read: at 5.0 µM (retest, dose inferred, filed as 0.5).
Where [8] appears, read: at 50.0 µM (retest, dose inferred, filed as 5.0).

About 79,000 compounds went through this panel and 15% of them were active in at least one assay; those are over-represented in the sample as a whole. Unmarked numbers belong to inactive results. The source made the active and inactive calls. No stated cut-off is given here; in the data, active means growth inhibition above about 70%; inactive means the rest.

Regarding `O=C(O)CC(CCCc1ccccc1)C(=O)O` (configuration not stated), the growth inhibition in assay [1] (setting [7]) was -1%; in assay [1] (setting [8]) it was -3%; in assay [1] (at 50.0 µM), -7.45%; in assay [2] (setting [7]), -41%; in assay [2] (setting [8]), -3%; in assay [2] (at 50.0 µM), 15.4%. The growth inhibition in assay [3] (setting [7]) was -1%; in assay [3] (setting [8]), -4%; in assay [3] (at 50.0 µM), -10.8%; in assay [4] (setting [7]) it was -2%; in assay [4] (setting [8]), -1%; in assay [4] (at 50.0 µM), 40.9%. The growth inhibition in assay [5] (setting [7]) was -5%; in assay [5] (setting [8]) it was -7%; in assay [5] (at 50.0 µM) it was -1.1%; in assay [6] (setting [7]) it was 0%; in assay [6] (setting [8]), -4%; in assay [6] (at 50.0 µM), 2.55%.

For `CCCCN(CCC=C1c2ccccc2Oc2ccccc21)CCCC`, the growth inhibition in assay [1] (setting [7]) was 7%; in assay [1] (setting [8]), 99% (active); in assay [1] (at 50.0 µM) it was 99.7% (active); in assay [2] (setting [7]) it was 4%; in assay [2] (setting [8]), 99% (active); in assay [2] (at 50.0 µM), 99.7% (active). In addition, the growth inhibition in assay [3] (setting [7]) is 9%; in assay [3] (setting [8]) it was 99% (active); in assay [3] (at 50.0 µM), 99.7% (active); in assay [4] (setting [7]), 4%; in assay [4] (setting [8]), 99% (active); in assay [4] (at 50.0 µM) it was 99% (active). Moreover, the growth inhibition in assay [5] (setting [7]) was 6%; in assay [5] (setting [8]), 99% (active); in assay [5] (at 50.0 µM), 11.7%; in assay [6] (setting [7]), 5%; in assay [6] (setting [8]), 99% (active); in assay [6] (at 50.0 µM) it was 99.6% (active).

As for `CCOC(=O)C(Br)C(Br)c1cccc([N+](=O)[O-])c1` (configuration not stated), the growth inhibition in assay [1] (setting [7]) was 97% (active); in assay [1] (setting [8]), 99% (active); in assay [1] (at 50.0 µM) it was 99.7% (active); in assay [2] (setting [7]), 93% (active); in assay [2] (setting [8]), 100% (active); in assay [2] (at 50.0 µM) it was 99.8% (active). Moreover, the growth inhibition in assay [3] (setting [7]) is 99% (active); in assay [3] (setting [8]), 100% (active); in assay [3] (at 50.0 µM), 99.7% (active); in assay [4] (setting [7]), 92% (active); in assay [4] (setting [8]), 99% (active); in assay [4] (at 50.0 µM), 98% (active). The growth inhibition was 98% (active) in assay [5] (setting [7]); 99% (active) in assay [5] (setting [8]); 99.5% (active) in assay [5] (at 50.0 µM); 98% (active) in assay [6] (setting [7]); 99% (active) in assay [6] (setting [8]); 99.6% (active) in assay [6] (at 50.0 µM).

`O=C1C=CC2=Nc3ccccc3CCC2=C1`: the growth inhibition in assay [1] (setting [7]) was -151%; in assay [1] (setting [8]), 95% (active); in assay [1] (at 50.0 µM), 90% (active); in assay [2] (setting [7]), -57%; in assay [2] (setting [8]), 95% (active); in assay [2] (at 50.0 µM), 99% (active). For the same compound, the growth inhibition in assay [3] (setting [7]) was -63%; in assay [3] (setting [8]), 95% (active); in assay [3] (at 50.0 µM), 87.7% (active); in assay [4] (setting [7]), -52%; in assay [4] (setting [8]), 86% (active); in assay [4] (at 50.0 µM), 88.9% (active). The growth inhibition in assay [5] (setting [7]) is -67%; in assay [5] (setting [8]), 97% (active); in assay [5] (at 50.0 µM) it was 98.8% (active); in assay [6] (setting [7]) it was -115%; in assay [6] (setting [8]) it was 97% (active); in assay [6] (at 50.0 µM) it was 95.1% (active).

Consider `C=CCOc1ccc(N=NC(C#N)C#N)cc1`, for which the growth inhibition in assay [1] (setting [7]) is 8%; in assay [1] (setting [8]), 88% (active); in assay [1] (at 50.0 µM), 98.6% (active); in assay [2] (setting [7]), 5%; in assay [2] (setting [8]), 87% (active); in assay [2] (at 50.0 µM), 98.3% (active). The growth inhibition was 3% in assay [3] (setting [7]); 88% (active) in assay [3] (setting [8]); 52.7% in assay [3] (at 50.0 µM); 0% in assay [4] (setting [7]); 90% (active) in assay [4] (setting [8]); 58% in assay [4] (at 50.0 µM). For the same compound, the growth inhibition in assay [5] (setting [7]) was -2%; in assay [5] (setting [8]), 91% (active); in assay [5] (at 50.0 µM), 97.8% (active); in assay [6] (setting [7]), 4%; in assay [6] (setting [8]), 93% (active); in assay [6] (at 50.0 µM), 54%.

For the compound `CCC(c1cccc(O)c1)C(CC)c1cccc(O)c1` (configuration not stated), the growth inhibition in assay [1] (setting [7]) is 28%; in assay [1] (setting [8]), 55%; in assay [1] (at 50.0 µM) it was 57.2%; in assay [2] (setting [7]), 19%; in assay [2] (setting [8]), 67%; in assay [2] (at 50.0 µM) it was 60.9%. In addition, the growth inhibition in assay [3] (setting [7]) was 51%; in assay [3] (setting [8]), 76% (active); in assay [3] (at 50.0 µM), 39.4%; in assay [4] (setting [7]), 50%; in assay [4] (setting [8]), 74% (active); in assay [4] (at 50.0 µM) it was 48.9%. Moreover, the growth inhibition in assay [5] (setting [7]) is 59%; in assay [5] (setting [8]), 88% (active); in assay [5] (at 50.0 µM), 66.3%; in assay [6] (setting [7]) it was 17%; in assay [6] (setting [8]), 55%; in assay [6] (at 50.0 µM), 92.8% (active).

With `O=C1CCSC(=S)N1c1ccc(N=Nc2ccccc2)cc1`, the growth inhibition in assay [1] (setting [7]) was 57%; in assay [1] (setting [8]), 94% (active); in assay [1] (at 50.0 µM), 75.4% (active); in assay [2] (setting [7]) it was 9%; in assay [2] (setting [8]), 91% (active); in assay [2] (at 50.0 µM) it was 97.6% (active). Besides, the growth inhibition in assay [3] (setting [7]) was 20%; in assay [3] (setting [8]), 94% (active); in assay [3] (at 50.0 µM), 97.2% (active); in assay [4] (setting [7]), 11%; in assay [4] (setting [8]), 13%; in assay [4] (at 50.0 µM), 84% (active). Moreover, the growth inhibition was 0% in assay [5] (setting [7]); 4% in assay [5] (setting [8]); 93.5% (active) in assay [5] (at 50.0 µM); 18% in assay [6] (setting [7]); 94% (active) in assay [6] (setting [8]); 94.5% (active) in assay [6] (at 50.0 µM).

In the case of `Cc1ccc(I)c(C(C)(C)O)c1`, the growth inhibition in assay [1] (setting [7]) was 4%; in assay [1] (setting [8]) it was 71% (active); in assay [1] (at 50.0 µM), 94.8% (active); in assay [2] (setting [7]), 4%; in assay [2] (setting [8]), 75% (active); in assay [2] (at 50.0 µM), 56.6%. In addition, the growth inhibition in assay [3] (setting [7]) was 4%; in assay [3] (setting [8]), 77% (active); in assay [3] (at 50.0 µM), 58.6%; in assay [4] (setting [7]), 1%; in assay [4] (setting [8]), 30%; in assay [4] (at 50.0 µM), 30.8%. Further, the growth inhibition in assay [5] (setting [7]) was -1%; in assay [5] (setting [8]), 86% (active); in assay [5] (at 50.0 µM) it was 95.2% (active); in assay [6] (setting [7]) it was 7%; in assay [6] (setting [8]) it was 91% (active); in assay [6] (at 50.0 µM), 70.2% (active).

Regarding `C[C@]12CCC3[C@@H](CC[C@@H]4c5nonc5CC[C@]34C)C1CCC(=O)N2` (some centres not stated), the growth inhibition in assay [1] (setting [7]) was 10%; in assay [1] (setting [8]), 24%; in assay [1] (at 50.0 µM), 50.1%; in assay [2] (setting [7]), 5%; in assay [2] (setting [8]), 17%; in assay [2] (at 50.0 µM), -4.95%. The growth inhibition in assay [3] (setting [7]) is 11%; in assay [3] (setting [8]), 27%; in assay [3] (at 50.0 µM) it was 51.5%; in assay [4] (setting [7]), 7%; in assay [4] (setting [8]), 13%; in assay [4] (at 50.0 µM), -3.6%. In addition, the growth inhibition in assay [5] (setting [7]) is 6%; in assay [5] (setting [8]), 48%; in assay [5] (at 50.0 µM) it was 31.9%; in assay [6] (setting [7]) it was 16%; in assay [6] (setting [8]) it was 21%; in assay [6] (at 50.0 µM), 25.4%.
